Reference: PubChem BioAssay
Several values for one entry are separate records, joined by “and”; a condition that tells them apart may be missing. Equal values may be shown once. Records with an inconclusive call do not appear. Activity calls are given as the source filed them.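 Rule for the calls, unless noted: active = compounds that lower viability of the colon cancer cells in the luminescence readout, with no numeric limit stated; inactive = the rest.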

Tests used:
[1] = Wnt pathway potentiators raising nuclear beta-catenin – imaging, WNT3A-conditioned medium, mouse C2C12, NPC library, primary screen (AID 1117326; in the data active = nuclear beta-catenin stimulation mostly above about 4.2%, no sharp cut-off; inactive = mostly below about 10%; note: reference of the scale not given here); settings: stronger effect = higher value
[2] = stimulators of insulin release from INS-1E, primary screen, cell-based, 5 mM glucose, NPC library (AID 1117329;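 active = compound raises insulin release from rat beta cells at 5 mM glucose, no numeric limit stated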; note: reference of the scale not given here); settings: rat INS-1E insulin secretion, at 10 µM, stronger effect = higher value
[3] = growth inhibition of GSK3B-pretreated HCT116 cells – cell-based, CellTiter-Glo, 0.2 to 20 µM (AID 1117336;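 active = compounds lowering colon cancer cell viability after pretreatment blocking the GSK3B kinase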); settings: HCT116 viability after GSK3B inhibitor, at 20 µM, stronger effect = higher value
[4] = inhibition of endothelial tube formation, primary screen, imaging, VEGF stimulated, CD31 staining, tube area, NPC library (AID 1117340;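 active = compound that reduces growth-factor-driven endothelial tube area in a mixed cell culture, no cutoff stated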); settings: VEGF-stimulated ADSC/ECFC co-culture, at 10 µM, stronger effect = higher value
[5] = GLP1 release stimulators, primary, NCI-H716, NPC library (AID 1117341;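 active = compound raises GLP1 secretion from the human gut endocrine cells, with no numeric limit stated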; note: reference of the scale not given here); settings: NCI-H716 cells, at 10 µM, stronger effect = higher value
[6] = HCT116 colon cancer cell growth inhibition, primary screen, CellTiter-Glo luminescence, NPC library (AID 1117342;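 active = compounds that lower survival of HCT116 colon cancer cells in the luminescence readout, no numeric limit stated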); settings: at 20 µM (top of the series)
[7] = reduced SW480 viability measured with CellTiter-Glo, NPC library, primary (AID 1117343); settings: CellTiter-Glo luminescence; at 20 µM (top of the series) unless noted
[8] = NPC library primary testing for decreased DLD-1 cell viability via CellTiter-Glo (AID 1117346;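 active = compounds that lower survival of DLD-1 colon cancer cells in the luminescence readout, no cutoff given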); settings: DLD-1 viability, CellTiter-Glo luminescence; at 20 µM (top of the series)
[9] = viability loss in pontine glioma line – cell-based, SU-DIPG-XVII, MIPE5.0, CellTiter-Glo, qHTS, dose response (AID 1347060; cut-off not given, nearly all actives have AC50 up to about 26 µM); settings: CellTiter-Glo ATP luminescence
[10] = viability loss in pontine glioma line – cell-based, SU-DIPG-XIII, MIPE4.0, CellTiter-Glo, qHTS, dose response (AID 1347061; cut-off not given, nearly all actives have AC50 up to about 37 µM;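 note: cells exposed to compound for 48 hours before readout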); settings: CellTiter-Glo ATP luminescence
[11] = viability loss in pontine glioma line – cell-based, JHH-DIPG-1, MIPE4.0, CellTiter-Glo, qHTS, dose response (AID 1347062; cut-off not given, nearly all actives have AC50 up to about 27 µM); settings: JHH-DIPG-1 viability, CellTiter-Glo ATP luminescence
[12] = growth inhibition of DIPG cells – cell-based, MIPE5.0 library, qHTS (AID 1347068; cut-off not given, nearly all actives have IC50 up to about 30 µM); settings: SU-DIPG-XXV viability
[13] = target: NAD(+) hydrolase SARM1 (Homo sapiens) (UniProt Q6SZW1); test: blocking NAD cleavage by SARM1 SAM-TIR – cell lysate, NAD-Glo luminescence (AID 1508614;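 active = compound whose remaining NAD level is above about 45 nM, limit read from the data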;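 note: higher remaining NAD means stronger inhibition of SARM1 NADase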); settings: SAM-TIR HEK293T lysate NADase, at 1 µM, stronger effect = higher value
NAD(+) hydrolase SARM1 (Homo sapiens), sequence (Q6SZW1 whole entry, looked up): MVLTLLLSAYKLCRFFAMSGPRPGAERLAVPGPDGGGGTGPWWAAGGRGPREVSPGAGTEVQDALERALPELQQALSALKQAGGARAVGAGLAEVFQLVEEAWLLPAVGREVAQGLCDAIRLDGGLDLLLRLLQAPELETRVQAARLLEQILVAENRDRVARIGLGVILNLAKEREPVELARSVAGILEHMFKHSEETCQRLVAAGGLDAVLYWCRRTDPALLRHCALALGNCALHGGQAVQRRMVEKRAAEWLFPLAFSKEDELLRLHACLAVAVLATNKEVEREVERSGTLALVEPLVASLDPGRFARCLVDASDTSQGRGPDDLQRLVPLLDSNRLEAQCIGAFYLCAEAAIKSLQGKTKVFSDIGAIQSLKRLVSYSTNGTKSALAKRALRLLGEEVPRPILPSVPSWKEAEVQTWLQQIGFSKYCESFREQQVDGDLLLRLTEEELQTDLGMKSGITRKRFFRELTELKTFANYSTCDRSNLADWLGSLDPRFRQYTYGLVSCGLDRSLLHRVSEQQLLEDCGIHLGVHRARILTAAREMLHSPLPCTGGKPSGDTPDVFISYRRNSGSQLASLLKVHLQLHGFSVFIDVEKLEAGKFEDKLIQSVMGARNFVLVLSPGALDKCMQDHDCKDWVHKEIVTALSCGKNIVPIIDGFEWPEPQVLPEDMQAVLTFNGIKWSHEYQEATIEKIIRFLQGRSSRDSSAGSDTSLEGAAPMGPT

[14] = test system: Aerobactin synthetase IucA (Klebsiella pneumoniae); test: inhibition of K. pneumoniae IucA enzyme – biochemical, Tocris library, absorbance (AID 1345561; call rule not given here;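 note: 100% = enzyme without compound and 0% = no enzyme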); settings: purified IucA enzyme assay, absorbance (OD) read-out; stronger effect = lower value;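 tested at 8 µM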
[15] = viability loss with induced miR-34 in A549 – imaging, A549 dox-inducible miR-34, nuclei and caspase counts, primary screen (AID 1347080;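 active = compounds whose cell count with miR-34 switched on is under 0.7 times the count with it off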); settings: A549 miR-34 inducible, Hoechst nuclei count, 48 h
[16] = galactose survival enhancers in mitochondrial complex I cybrids – cell-based, galactose medium, ATP luminescence, primary screen (AID 1645843;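 active = z-score of at least 1.8 in each of two replicates, scored against plate mean and spread of sample wells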;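 note: positive z means more ATP and so rescue of galactose-driven cybrid death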); settings: complex I mutant cybrid cells, 72 h, stronger effect = higher value
[17] = MELAS cybrid and Rieske KO viability enhancers – cell-based, MELAS cybrids, Rieske KO mouse fibroblasts, CellTiter-Glo, primary screen (AID 1508586;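 active = mean z-score across replicates of 1.96 or higher in either the MELAS or the Rieske mutant cell line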;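 note: z relative to plate mean and SD of compound and empty wells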); settings: low glucose
[18] = stronger effect = lower value, cell number ratio, induced over uninduced
[19] = measured here: relative caspase fold change +Dox/-Dox
[20] = measured here: total cells with miR-34 induction, stronger effect = lower value
[21] = measured here: total cells without miR-34 induction
[22] = MELAS cybrid survival, CellTiter-Glo 48 h, stronger effect = higher value
[23] = Rieske KO mouse fibroblast survival, CellTiter-Glo 72 h

Cc1oc(=O)oc1CN1CCN(c2cc3c(cc2F)c(=O)c(C(=O)O)c2n3C(C)S2)CC1 (configuration not stated)
inactive: nuclear beta-catenin stimulation ([1]; at 10 µM) 0.8% | insulin secretion stimulation [2] 1.6% | viability decrease [3] 35.8% | tube area decrease [4] 4.4% | GLP1 secretion stimulation [5] 2.3% | inhibition of viability [6] 38.1% | viability decrease (inhibition) [7] 26.1% | viability decrease (inhibition) [8] 1.4% | outcome [9] | outcome [10] | outcome [11] | outcome [12] | remaining NAD [13] 10 nM
1.4%: nuclear beta-catenin stimulation ([1]; stimulation, at 2 µM)

CC1(c2ccccc2)OC(C(=O)O)=CC1=O (configuration not stated)
9820: cell count [15, 20]
10000: cell count [15, 21]
inactive: nuclear beta-catenin stimulation ([1]; at 10 µM) 0.9% | insulin secretion stimulation [2] 0.9% | viability decrease [3] 1.95% | tube area decrease [4] 0.2% | GLP1 secretion stimulation [5] 1.1% | inhibition of viability [6] -7.4% | viability decrease (inhibition) [7] 4.5% | viability decrease (inhibition) [8] 4.95% | remaining activity [14] 122% | fold change [15, 18] 0.98 | z-score [16] -0.34
1.2%: nuclear beta-catenin stimulation ([1]; stimulation, at 2 µM)
0.832: fold change [15, 19]

O=C(O)Cc1ccc(OCCNC[C@H](O)c2ccccc2)cc1
2.1: fold change [15, 19]
inactive: nuclear beta-catenin stimulation ([1]; at 10 µM) 23.3% | insulin secretion stimulation [2] 0.6% | viability decrease [3] -5.3% | tube area decrease [4] -9.4% | GLP1 secretion stimulation [5] -0.5% | inhibition of viability [6] -1.1% | viability decrease (inhibition) [7] 8.4% | viability decrease (inhibition) [8] 19.5% | remaining activity [14] 103% | fold change [15, 18] 0.89 | z-score [16] 0.015
-5%: nuclear beta-catenin stimulation ([1]; stimulation, at 2 µM)
10000: cell count [15, 21]
8910: cell count [15, 20]

COc1ccc2cccc(CCNC(C)=O)c2c1
inactive: nuclear beta-catenin stimulation ([1]; at 10 µM) 1.6% | insulin secretion stimulation [2] -1.5% | viability decrease [3] 2.7% | tube area decrease [4] 1% | GLP1 secretion stimulation [5] -0.3% | inhibition of viability [6] 3.7% | viability decrease (inhibition) [7] -8.5% | viability decrease (inhibition) [8] 3.3% | outcome [10] | outcome [11] | outcome [12] | fold change [15, 18] 0.904 and 0.982 and 0.944 | z-score [17, 22] 0.556 and -0.393 | z-score [16] 0.205
8590 and 5820 and 7020: cell count [15, 20]
0.28 and -0.0702: z-score [17, 23]
9510 and 5930 and 7430: cell count [15, 21]
-1%: nuclear beta-catenin stimulation ([1]; stimulation, at 2 µM)
0.381 and 0.908 and 0.855: fold change [15, 19]

CCOC(=O)c1c(C)n(C)c2ccc(O)cc12
2.1%: nuclear beta-catenin stimulation ([1]; stimulation, at 2 µM)
inactive: nuclear beta-catenin stimulation ([1]; at 10 µM) 0.7% | insulin secretion stimulation [2] 0.5% | viability decrease [3] -5.75% | tube area decrease [4] -15.4% | GLP1 secretion stimulation [5] 3.6% | inhibition of viability [6] 0% | viability decrease (inhibition) [7] 7% | viability decrease (inhibition) [8] -0.8% | outcome [9] | outcome [11] | outcome [12] | fold change [15, 18] 0.886 | z-score [17, 22] -0.277
0.616: z-score [17, 23]
7760: cell count [15, 20]
8760: cell count [15, 21]
0.841: fold change [15, 19]

O=C(Nc1ccc(S(=O)(=O)N2CCOCC2)cc1)c1cc(Cl)ccc1NS(=O)(=O)c1ccc(Cl)s1
active: viability decrease [3] 118% | tube area decrease [4] 100% | GLP1 secretion stimulation [5] 39.8% | inhibition of viability [6] 124% | viability decrease (inhibition) [7] 158% | viability decrease (inhibition) [8] 101%
inactive: nuclear beta-catenin stimulation ([1]; at 10 µM) 0.9% | insulin secretion stimulation [2] 3.7% | outcome [9] | outcome [12]
-0.5%: nuclear beta-catenin stimulation ([1]; stimulation, at 2 µM)
